# Hits are enriched below; roughly 11% of the tested compounds scored in any of these assays.
# HPGD inh = HPGD (human) dehydrogenase inhibition; P15428; purified HPGD, NADH fluorescence kinetic, PGE2 substrate; Potency, µM, for the others: at the top dose activity change, negative = inhibition, usual class: inhibitors; hit rate 4.3% among 150,000; AID 894; further: potency means the concentration at half of the fitted maximal effect
# Target sequence (P15428 whole entry, looked up): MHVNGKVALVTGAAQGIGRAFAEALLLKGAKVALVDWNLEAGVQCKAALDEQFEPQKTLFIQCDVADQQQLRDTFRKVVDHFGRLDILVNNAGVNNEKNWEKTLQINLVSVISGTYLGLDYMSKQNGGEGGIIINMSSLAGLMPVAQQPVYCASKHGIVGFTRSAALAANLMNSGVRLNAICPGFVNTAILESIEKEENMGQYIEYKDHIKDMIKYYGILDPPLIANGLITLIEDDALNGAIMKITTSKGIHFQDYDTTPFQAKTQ
#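 NADH formation kinetics: reaction with 30 uM PGE2 and 1 mM NAD+ (final), 20 nM enzyme, Tris-HCl pH 8 with Tween 20, after 15 min compound preincubation at room temperature. Fluorescence change, last versus first of five reads.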
# ALDH1A1 block = inhibitors of human aldehyde dehydrogenase 1A1. Purified ALDH1A1, NADH fluorescence, propionaldehyde substrate. Potency, µM (titrated, usually from 75.3 µM), inactives show at the highest dose activity, negative = inhibition, most hits filed as inhibitors. hit rate 7.3% among 220,000. AID 1030;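 further: potency means the concentration at half of the fitted maximal effect; plate controls were no enzyme wells and a reference inhibitor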
# JMJD2E inh = JMJD2E (human) inhibition | JMJD2E catalytic domain, FDH-coupled NADH fluorescence (FDH is formaldehyde dehydrogenase) | Potency, µM (doses to about 57.1 µM), for the others: at the top dose activity change, negative = inhibition, hits mostly inhibitors | hit rate 1.6% among 230,000 | AID 2147;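 further: potency means the concentration at half of the fitted maximal effect; 0% = wells with enzyme and -100% = buffer wells without enzyme; nearly all actives have a fitted effect of over 50% in size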
# PNC inhibitor = blocks assembly of the perinucleolar compartment | hit rate 3.1% among 140,000 | AID 2417 | PC3M PTB-GFP, PNC prevalence imaging, 16 h; hits give low values | activity change (PNC), negative = inhibition, % at 10 µM;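 active means readout at or below -70, meaning at least 70% loss of cells showing the perinucleolar compartment, a nuclear body marking cancer cells; inconclusive means readout between -30 and a set limit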;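 further: plate controls were DMSO wells for no effect and camptothecin positive control wells for full effect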
#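 PC3M cells stably expressing PTB-GFP, 750–1000 cells/well, treated 16 h at 37 °C with compound (23 nl of library stock), in duplicate. After paraformaldehyde fixation and Hoechst stain, imaged at 20x; PNC prevalence scored by image analysis.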
# * hit, by the source's call; u = inconclusive; x = not tested or not shown; [ ] = another dose, or the depositor's remark. Unless noted, the call rests on the fitted dose curve; in most records, active means well fitted inhibition curve with a large enough effect (not every such curve was filed as active); inconclusive means small, poorly fitted or top-dose-only effect, or another doubt; inactive means no such curve, though single readings can be large or run the other way. Unless noted, on the % scale 0 is the no-effect control and ±100 the full control effect.
SMILES,HPGD inh,ALDH1A1 block,JMJD2E inh,PNC inhibitor
CC1CC(C)(C)CC2(C1)NC(=S)N(c1ccccc1)N2 (stereo unspecified),-9.3%,15.8µM*,u,-16.5
C/C=N/NC(=O)CCNC(=O)c1ccccc1,-8.7%,-2.8%,3.8%,8.5
COc1ccccc1-c1cc(C(=O)N/N=C/c2sccc2C)c2ccccc2n1,u,u,6.5%,10.6
Cc1ccc(C(=O)N2NC(c3ccc(F)cc3)C3C(=O)N(c4ccc(C)c(C)c4)C(=O)C32)cc1 (stereo unspecified),u,5.0%,-0.5%,-90.4*
COc1cc(/C=C2\SC(=S)N(C(C(=O)O)c3ccccc3)C2=O)ccc1O (stereo unspecified),x,x,-5.4%,x
COc1ncc2nc(CCc3ccccc3)c(=O)n(C)c2n1,-17.8%,u,x,x
CC(C)CC(OC(=O)c1nsc(Cl)c1Cl)C(=O)NCc1cccs1 (stereo unspecified),5.01µM*,u,3.5%,12.6
Cc1ccc2oc(-c3ccccc3)c(C(=O)O)c(=O)c2c1,14.1µM*,u,u,65.6
CCN(CC)S(=O)(=O)c1ccc(Cl)c(NC(=O)COc2ccc(OC)cc2)c1,x,21.4%,3.6%,x
Cc1ccc(NC(=S)NCC23C=CC(O2)C2C(=O)N(c4ccc(C)cc4)C(=O)C23)cc1 (stereo unspecified),u,1.26µM*,9.9%,-18.3
COC(=O)c1ccc(CC(=O)c2c(C)cc(O)cc2O)o1,x,28.2µM*,17.8µM*,-19.0
CCOc1ccc2cc(C#N)c(SCC(=O)N3CCOCC3)nc2c1,u,3.55µM*,-3.0%,u
CCOC(=O)CSc1nc(C)cc(C)c1C#N,-9.1%,25.1µM*,-25.2%,30.1
CCN(CC)S(=O)(=O)c1cc(NS(=O)(=O)c2cccc(Cl)c2Cl)ccc1C,5.6%,7.94µM*,-8.9%,45.6
C=CCn1c(COc2ccc(F)cc2)nnc1SCC(=O)c1c[nH]c2c(CC)cccc12,-8.9%,15.2%,10.1%,-25.7
Cc1ccsc1C(=O)OCC(=O)N1CCc2ccccc2C1,x,u,6.5%,x
Cc1ccc(/C=C/C(=O)Nc2nnc(SCc3ccc(C#N)cc3)s2)o1,-13.9%,-13.6%,u,21.3
COCCCn1c2nc3ccccc3nc2c2c(=O)n(-c3ccccc3OC)c(C)nc21,u,-7.9%,u,-100.0*
Cn1nnnc1SCC(=O)N1c2ccccc2CCc2ccccc21,3.7%,-6.8%,1.2%,u
CN(Cc1ccc2nonc2c1)Cc1nc(CC2CC2)no1,x,u,-6.7%,x
Cc1ccc2occ(C(c3nnnn3C3CCCC3)N3CCN(C(=O)c4ccco4)CC3)c(=O)c2c1 (stereo unspecified),-5.0%,1.12µM*,-0.4%,22.4
O=S(=O)(Cc1noc(-c2ccccc2Cl)n1)c1ccccn1,x,x,2.7%,x
Fc1ccc(C(OCCCc2cnc[nH]2)c2ccc(F)cc2)cc1,-5.3%,-9.7%,-6.2%,x
O=C(N/N=C/c1ccc2c(c1)OCO2)c1cc(-c2ccncc2)nc2ccccc12,28.2µM*,1.8%,7.5%,-21.1
Cc1ccc(O)c(N=Cc2cc(Cc3ccccc3)cc([N+](=O)[O-])c2O)c1,x,14.1µM*,28.2µM*,x
SMILES,HPGD inh,ALDH1A1 block,JMJD2E inh,PNC inhibitor
C/C(=N\NC(=O)c1ccc([N+](=O)[O-])cc1)c1cc2ccccc2oc1=O,u,0.5%,-24.3%,-24.4
Cc1cc(C)c(C(N)=O)c(Nc2ccc3c(c2)OCCO3)n1,-13.5%,-4.2%,1.7%,-100.0*
O=C(O)/C=C\C(=O)Nc1ccc(N2CCN(c3cccc(Cl)c3)CC2)cc1,x,28.2µM*,-14.9%,x
COCCn1c(C)cc(C(=O)COc2ncnc3ccc(Br)cc23)c1C,x,-0.6%,-9.0%,x
O=C(C1=C[C@H](C2CCCCC2)C[C@H](OCc2ccc(CO)cc2)O1)N1CCN(Cc2ccccc2)CC1,x,14.1µM*,u,x
CCN1CCN(C(=S)c2ccc(OC)cc2)CC1,x,-14.4%,-8.6%,x
Cc1cc(C)cc(C(=O)N2CCCCCC2)c1,15.8µM*,7.1%,6.2%,0.2
Cc1cc(C)c2c(-n3cccc3)c(C(=O)O)sc2n1,-21.4%,22.4µM*,-6.1%,30.9
Cc1ccc(C)c(NC(=S)Nc2cccc3cnccc23)c1,x,8.91µM*,28.2µM*,x
CCN(CC)C(=O)c1ccc2nc(-c3ccccc3)c(-c3ccccc3)nc2c1,u,u,-4.5%,u
COc1ccc(NC(=S)NNC(=O)C2CC2c2ccc(C)cc2)cc1 (stereo unspecified),-25.3%,2.51µM*,1.8%,23.7
O=c1c(Cl)cc(Cl)nn1-c1ccccc1,-16.6%,31.6µM*,4.2%,u
O=C(Nc1ccccc1C(F)(F)F)c1cc(-c2ccccc2O)on1,-15.5%,-2.6%,-2.6%,-100.0*
CC(C)NC(=S)N/N=C/c1cc(Br)ccc1O,u,u,25.1µM*,u
COC1(OC)N=C(N)C2(C#N)C(c3cccc(Oc4ccccc4)c3)C12C#N (stereo unspecified),-16.6%,22.4µM*,u,35.7
CC(=O)N1CCc2cc(C(=O)CN3CCCN(Cc4ccc(F)cc4)C3)ccc21,-12.7%,u,-11.8%,32.5
CC(C)[C@@H](CC(=O)N[C@@H]1CCCC[C@H]1C(=O)N[C@H](CC(=O)N[C@@H](CCC(=O)O)CC(=O)O)Cc1c[nH]c2ccccc12)NC(=O)C[C@H](Cc1c[nH]c2ccccc12)NC(=O)[C@@H]1CCCC[C@H]1N,0.7%,15.1%,-21.4%,x
O=c1cnc2cncnc2n1Cc1ccc(F)cc1,x,10µM*,x,x

# Screening results deposited in PubChem by National Center for Advancing Translational Sciences (NCATS).
